Experimental data: PubChem BioAssay (Tox21)
Values without a mark were called inactive. Inconclusive results are not listed. Calls of active or inactive are those of the source. Calls follow the shape of the dose curve; as a rule, active = well fitted activation curve with a large enough effect in the repeat runs; inconclusive = weak or mixed curves; inactive = flat fitted curve, though single readings scatter.

experiment: A CellTox Green Cytotoxicity Assay to monitor cytotoxicity in HEK293 cells - 32 hour (AID 1224881); conditions: CellTox Green fluorescence; series mostly up to 76.8 µM; cytotoxicity increase: at the top concentration; also: nearly all actives have a fitted effect of over 40% in size; also: potency is read from the fitted curve at half-maximal effect
Procedure, shortened: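 Cytotoxicity was tracked continuously in HEK293 cells by a DNA-binding dye excluded from viable cells. Compounds were transferred in DMSO 5 h after seeding; fluorescence was recorded at intervals up to 40 h.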
% is scaled to controls: 0 for no effect and ±100 for the full control effect.

| Structure (SMILES) | cytotoxicity increase | Potency |
| --- | --- | --- |
| c1ccc(CNCc2ccccc2)cc1 | 2.79% |  |
| O=C1Nc2cc(Cl)ccc2Oc2ccccc21 | 3.23% [at 35.3 µM] |  |
| CCN(CC)C(C)CN1c2ccccc2Sc2ccccc21 (stereo not drawn) | -22.6% [at 35.3 µM] |  |
| CC(=O)CC(=O)c1ccccc1 | -7.6% |  |
| Cn1c(NCCN(CCO)CCCc2ccc([N+](=O)[O-])cc2)cc(=O)n(C)c1=O | 14.8% [at 35.3 µM] |  |
| CCN1CCC[C@H]1CNC(=O)c1c(OC)ccc(Br)c1OC | -1.56% [at 35.3 µM] |  |
| CN1CCC(=C2c3ccccc3C=Cc3ccccc32)CC1 | 18.9% [at 35.3 µM] |  |
| CC[C@@H]1C[C@H](N(Cc2cc(C(F)(F)F)cc(C(F)(F)F)c2)C(C)=O)c2cc(C(F)(F)F)ccc2N1C(=O)OC(C)C | 1.03% |  |
| Cn1c(N)nc2nc[nH]c2c1=O | 1.34% |  |
| CC(C)CCCCCCOC(=O)c1ccc(C(=O)OCCCCCCC(C)C)c(C(=O)OCCCCCCC(C)C)c1 | 1.22% |  |
| CC(=O)/C=C/C1C(C)=CCCC1(C)C (stereo not drawn) | -0.327% |  |
| SC1CCCC1 | -4.08% |  |
| CC(C)(C)C(=O)OCOP(=O)(COCCn1cnc2c(N)ncnc21)OCOC(=O)C(C)(C)C | 2.49% [at 35.3 µM] |  |
| CN(C(=O)CCCOc1ccc2[nH]c(=O)ccc2c1)C1CCCCC1 | -6.75% [at 35.3 µM] |  |
| CCCOc1ccc2nc(NC(=O)OC)[nH]c2c1 | -15.4% [at 35.3 µM] |  |
| O=C1[C@H](CC[C@H](O)c2ccc(F)cc2)[C@@H](c2ccc(O)cc2)N1c1ccc(F)cc1 | 0.529% [at 35.3 µM] |  |
| Nc1nc(N)c(-c2ccccc2)s1 | -0.481% [at 35.3 µM] |  |
| C=CC(=O)OCCOC(=O)CCC(=O)O | -2.43% |  |
| O=C(CC(=O)c1ccccc1)c1ccccc1 | -5.47% |  |
| COC(=O)C(C)=O | -8.29% |  |

| Structure (SMILES) | cytotoxicity increase | Potency |
| --- | --- | --- |
| CN(C)C/C=C(/c1ccc(Br)cc1)c1cccnc1 | -1.69% [at 35.3 µM] |  |
| CC[C@]12CCCN3CCc4c(n(c5ccccc45)C(=O)C1)[C@@H]32 | 22.6% [at 35.3 µM] |  |
| Nc1nc(N)c2nc(CNc3ccc(C(=O)N[C@@H](CCC(=O)O)C(=O)O)cc3)cnc2n1 | -4.5% |  |
| C=Cc1c(C)c2cc3[nH]c(cc4nc(cc5nc(cc1[nH]2)C(C)=C5CCC(=O)O)C(CCC(=O)O)=C4C)c(C)c3C=C | -19.1% [at 35.3 µM] |  |
| O=C(Cl)c1c(Cl)cccc1Cl | -3.77% |  |
| O=C(c1ccc(O)cc1)c1ccc(O)cc1 | 0.245% |  |
| CCCCC(CC)COCCCN (stereo not drawn) | 17% |  |
| O=c1[nH]cnc2ccccc12 | -0.765% |  |
| Nc1nc(CC(=O)O)cs1 | -2.21% |  |
| Cc1ccc(C(=O)C(C)CN2CCCCC2)cc1 (stereo not drawn) | 0.177% [at 35.3 µM] |  |
| Oc1ccc(O)c2c(O)cccc12 | -43.5% |  |
| CC/C(=C\C(=N/O)C(N)=O)C(C)[N+](=O)[O-] (stereo not drawn) | -0.282% |  |
| CCCCOC(=O)c1ccccc1C(=O)OCC(CC)CCCC (stereo not drawn) | 4.05% |  |
| O=C=NC1CCC(CC2CCC(N=C=O)CC2)CC1 (stereo not drawn) |  | 54.9 µM (active) |
| CCOc1cc(OCC)c(C(=O)CCC(=O)O)cc1OCC | -0.632% [at 35.3 µM] |  |
| O=CNc1ccccc1 | -2.43% |  |
| CCOc1nc2cccc(C(=O)O)c2n1Cc1ccc(-c2ccccc2-c2nn[nH]n2)cc1 | -32.3% [at 35.3 µM] |  |
| CCCCCCc1ccc(N)cc1 | 18.9% |  |
| O=C(O)Cc1cc(I)c(Oc2ccc(O)c(I)c2)c(I)c1 | -5.74% |  |

experiment: A CellTox Green Cytotoxicity Assay to monitor cytotoxicity in HepG2 cells - 0 hour (AID 1224882); conditions: CellTox Green fluorescence; series mostly up to 76.8 µM; cytotoxicity: at the top concentration; also: nearly all actives have a fitted effect of over 35% in size
Procedure, shortened: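 Real-time, homogeneous cytotoxicity readout: dead-cell DNA staining by CellTox Green in HepG2 monolayers, fluorescence measured at timed intervals up to 40 h of continuous compound exposure.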

| Structure (SMILES) | cytotoxicity |
| --- | --- |
| c1ccc(CNCc2ccccc2)cc1 | 0.767% |
| O=C1Nc2cc(Cl)ccc2Oc2ccccc21 | -0.769% [at 35.3 µM] |
| CCN(CC)C(C)CN1c2ccccc2Sc2ccccc21 (stereo not drawn) | -8.43% [at 35.3 µM] |
| CC(=O)CC(=O)c1ccccc1 | -0.704% |
| Cn1c(NCCN(CCO)CCCc2ccc([N+](=O)[O-])cc2)cc(=O)n(C)c1=O | -6.28% [at 35.3 µM] |
| CCN1CCC[C@H]1CNC(=O)c1c(OC)ccc(Br)c1OC | -16.9% [at 35.3 µM] |
| CN1CCC(=C2c3ccccc3C=Cc3ccccc32)CC1 | 0.501% [at 35.3 µM] |
| CC[C@@H]1C[C@H](N(Cc2cc(C(F)(F)F)cc(C(F)(F)F)c2)C(C)=O)c2cc(C(F)(F)F)ccc2N1C(=O)OC(C)C | 2.96% |
| Cn1c(N)nc2nc[nH]c2c1=O | 0.552% |
| CC(C)CCCCCCOC(=O)c1ccc(C(=O)OCCCCCCC(C)C)c(C(=O)OCCCCCCC(C)C)c1 | 3.1% |
| CC(=O)/C=C/C1C(C)=CCCC1(C)C (stereo not drawn) | -2.56% |
| SC1CCCC1 | -2.03% |
| CC(C)(C)C(=O)OCOP(=O)(COCCn1cnc2c(N)ncnc21)OCOC(=O)C(C)(C)C | -2.83% [at 35.3 µM] |
| CN(C(=O)CCCOc1ccc2[nH]c(=O)ccc2c1)C1CCCCC1 | 0.683% [at 35.3 µM] |
| CCCOc1ccc2nc(NC(=O)OC)[nH]c2c1 | 1.31% [at 35.3 µM] |
| O=C1[C@H](CC[C@H](O)c2ccc(F)cc2)[C@@H](c2ccc(O)cc2)N1c1ccc(F)cc1 | -0.869% [at 35.3 µM] |
| Nc1nc(N)c(-c2ccccc2)s1 | -0.139% [at 35.3 µM] |
| C=CC(=O)OCCOC(=O)CCC(=O)O | -4.48% |
| O=C(CC(=O)c1ccccc1)c1ccccc1 | -6.75% |
| COC(=O)C(C)=O | -7.63% |

| Structure (SMILES) | cytotoxicity |
| --- | --- |
| CN(C)C/C=C(/c1ccc(Br)cc1)c1cccnc1 | -2.29% [at 35.3 µM] |
| CC[C@]12CCCN3CCc4c(n(c5ccccc45)C(=O)C1)[C@@H]32 | 6.3% [at 35.3 µM] |
| Nc1nc(N)c2nc(CNc3ccc(C(=O)N[C@@H](CCC(=O)O)C(=O)O)cc3)cnc2n1 | 0.821% |
| C=Cc1c(C)c2cc3[nH]c(cc4nc(cc5nc(cc1[nH]2)C(C)=C5CCC(=O)O)C(CCC(=O)O)=C4C)c(C)c3C=C | -6.36% [at 35.3 µM] |
| O=C(Cl)c1c(Cl)cccc1Cl | -8.38% |
| O=C(c1ccc(O)cc1)c1ccc(O)cc1 | 0.256% |
| CCCCC(CC)COCCCN (stereo not drawn) | 3.22% |
| O=c1[nH]cnc2ccccc12 | 4.83% |
| Nc1nc(CC(=O)O)cs1 | 10.4% |
| Cc1ccc(C(=O)C(C)CN2CCCCC2)cc1 (stereo not drawn) | -2.23% [at 35.3 µM] |
| Oc1ccc(O)c2c(O)cccc12 | -11% |
| CC/C(=C\C(=N/O)C(N)=O)C(C)[N+](=O)[O-] (stereo not drawn) | -8.03% |
| CCCCOC(=O)c1ccccc1C(=O)OCC(CC)CCCC (stereo not drawn) | -1.92% |
| O=C=NC1CCC(CC2CCC(N=C=O)CC2)CC1 (stereo not drawn) | 0.625% |
| CCOc1cc(OCC)c(C(=O)CCC(=O)O)cc1OCC | -2.6% [at 35.3 µM] |
| O=CNc1ccccc1 | -0.858% |
| CCOc1nc2cccc(C(=O)O)c2n1Cc1ccc(-c2ccccc2-c2nn[nH]n2)cc1 | -2.39% [at 35.3 µM] |
| CCCCCCc1ccc(N)cc1 | 3.76% |
| O=C(O)Cc1cc(I)c(Oc2ccc(O)c(I)c2)c(I)c1 | 1.21% |
